# Results reported in the supplement of paper PMC11537057.
# Where a name gives a salt, the structure may show the parent alone. In all, about 1,700 compounds went through this assay and about 15 (0.9%) showed activity. This excerpt belongs to a sample that is enriched for actives. Values without a mark were called inactive.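 Rule for the calls: active = infection cut by 80% or more with cell growth above 90% in both runs; inactive = the rest.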
# Test system: HSV-1 strain 17 YFP-ICP4 in A549
# Experiment: HSV-1 infection relative to DMSO (ICP4-YFP per H2B-RFP signal); higher = more viral infection (less antiviral activity), active = hit call of the paper
# Settings: 10 µM; 48 h; MOI: 0.1
# Description: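 Selleck FDA-approved library (L1300) screened in duplicate at 10 µM on A549 H2B-mRuby cells in 384-well plates, infected with HSV-1 strain 17 YFP-ICP4 at MOI 0.1 one hour before drug addition. Imaged after 2 days at 37°C. Cell growth (H2B-RFP) and infection (ICP4-YFP) are expressed as % of DMSO-treated wells. Hits: growth >90% and infection <20% of DMSO.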
row,Compound,HSV-1 infection
1,OB1OCc2cc(F)ccc21 [Tavaborole (AN-2690)],115%
2,CCOc1cc(N)c(Cl)cc1C(=O)NCC1CN(Cc2ccc(F)cc2)CCO1 (centres undefined) [Mosapride Citrate],96.7%
3,CCOc1cc(N)c(Cl)cc1C(=O)NCC1CN(Cc2ccc(F)cc2)CCO1 (centres undefined) [Mosapride],97.6%
4,C[N+]1(C)[C@@H]2C[C@@H](OC(=O)C(O)(c3cccs3)c3cccs3)C[C@H]1[C@@H]1O[C@@H]12 [Tiotropium Bromide hydrate],100%
5,CCOCCn1c(C2CCN(CCc3ccc(C(C)(C)C(=O)O)cc3)CC2)nc2ccccc21 [Bilastine],107%
6,CC1(C)S[C@@H]2[C@H](NC(=O)Cc3ccccc3)C(=O)N2[C@H]1C(=O)O.CCN(CC)CCOC(=O)c1ccc(N)cc1 [Penicillin G Procaine],120%
7,Cc1cncc(CN2CCC(=C3c4ccc(Cl)cc4CCc4cccnc43)CC2)c1 [Rupatadine Fumarate],108%
8,CO[C@H]1O[C@H](COS(=O)(=O)O)[C@@H](O[C@@H]2O[C@@H](C(=O)O)[C@@H](O[C@H]3O[C@H](COS(=O)(=O)O)[C@@H](O[C@@H]4O[C@H](C(=O)O)[C@@H](O[C@H]5O[C@H](COS(=O)(=O)O)[C@@H](O)[C@H](O)[C@H]5NS(=O)(=O)O)[C@H](O)[C@H]4O)[C@H](OS(=O)(=O)O)[C@H]3NS(=O)(=O)O)[C@H](O)[C@H]2OS(=O)(=O)O)[C@H](O)[C@H]1NS(=O)(=O)O [Fondaparinux Sodium],104%
9,O=c1c(-n2ccnn2)c[nH]n1-c1cc(N2CCOCC2)ncn1 [Molidustat (BAY 85-3934)],81.4%
10,CC(C)OC(=O)OCOP(=O)(CO[C@H](C)Cn1cnc2c(N)ncnc21)OCOC(=O)OC(C)C [Tenofovir Disoproxil Fumarate],86.9%
11,"CC(C)OC(=O)[C@H](C)N[P@](=O)(OC[C@H]1O[C@@H](n2ccc(=O)[nH]c2=O)[C@](C)(F)[C@@H]1O)Oc1ccccc1 [Sofosbuvir (PSI-7977, GS-7977)]",105%
12,CC(C)OC(=O)[C@H](C)N[P@](=O)(CO[C@H](C)Cn1cnc2c(N)ncnc21)Oc1ccccc1 [Tenofovir Alafenamide (GS-7340)],2.77% (active)
13,CCN(C(=O)c1c(O)c2c(Cl)cccc2n(C)c1=O)c1ccccc1 [Laquinimod],117%
14,CC(=O)Nc1cccc(-n2c(=O)n(C3CC3)c(=O)c3c(Nc4ccc(I)cc4F)n(C)c(=O)c(C)c32)c1,43.8%
15,Cc1ccccc1C(=O)Nc1ccc(C(=O)N2CCCC(O)c3cc(Cl)ccc32)c(C)c1 (centres undefined) [Tolvaptan],68%
16,Cc1[nH]c2ccccc2c1CCNCc1ccc(/C=C/C(=O)NO)cc1 [Panobinostat (LBH589)],34.1%
17,CC(C)C[C@H](NC(=O)[C@@H](NC(=O)c1cccc(-c2ccccc2)n1)[C@@H](C)O)B(O)O,106%
18,CN(C(=O)c1ccc(F)cc1C(F)(F)F)C1CCN(c2nnc(-c3ccnn3C)c3ccccc23)CC1,113%
19,O=c1[nH]c(=O)n([C@H]2C[C@H](O)[C@@H](CO)O2)cc1/C=C/Br [Brivudine],2.36% (active)
20,Cc1cn([C@H]2C[C@H](N=[N+]=[N-])[C@@H](CO)O2)c(=O)[nH]c1=O [Zidovudine],89.6%

row,Compound,HSV-1 infection
1,O=c1[nH]c(=O)n([C@H]2C[C@H](O)[C@@H](CO)O2)cc1I [Idoxuridine],2.44% (active)
2,O=c1[nH]c(=O)n([C@H]2C[C@H](O)[C@@H](CO)O2)cc1C(F)(F)F [Trifluridine],20.6%
3,Cc1cn([C@H]2O[C@@H](CO)[C@H](O)[C@H]2F)c(=O)[nH]c1=O [Clevudine],114%
4,Cc1cn([C@@H]2C[C@@H](O)[C@H](CO)O2)c(=O)[nH]c1=O [Telbivudine],139%
5,CCNC1(C(N)=O)CCN(c2ncnc3c2nc(-c2ccccc2Cl)n3-c2ccc(Cl)cc2)CC1,105%
6,O=C1C(CC[S+]([O-])c2ccccc2)C(=O)N(c2ccccc2)N1c1ccccc1 (racemic) [(+/-)-Sulfinpyrazone],111%
7,C=CN1CCCC1=O.II [Povidone iodine],108%
8,CCCCCOc1ccccc1/C(=C\SC)n1ccnc1 [Neticonazole Hydrochloride],61.4%
9,"CC(C)(C)C#Cc1cc(N(C(=O)[C@H]2CC[C@H](C)CC2)[C@H]2CC[C@H](O)CC2)c(C(=O)O)s1 [Lomibuvir (VX-222, VCH-222)]",130%
10,COc1cc2c(cc1OC)CN(CCc1ccc(NC(=O)c3cccc4c(=O)c5cccc(OC)c5[nH]c34)cc1)CC2,135%
11,COC(=O)N[C@H](C(=O)N1CC2(CC2)C[C@H]1c1nc(-c2ccc3c(c2)C(F)(F)c2cc(-c4ccc5[nH]c([C@@H]6[C@H]7CC[C@H](C7)N6C(=O)[C@@H](NC(=O)OC)C(C)C)nc5c4)ccc2-3)c[nH]1)C(C)C [Ledipasvir (GS5885)],105%
12,CCCCC[C@](C)(O)/C=C/[C@@H]1[C@@H](C/C=C\CCCC(=O)O)[C@@H](O)C[C@H]1O [Carboprost],117%
13,Nc1nc(Cl)nc2c1ncn2[C@H]1C[C@H](O)[C@@H](CO)O1 [Cladribine],22.3%
14,Nc1ncn([C@H]2C[C@H](O)[C@@H](CO)O2)c(=O)n1 [Decitabine],7.64% (active)
15,NC(=O)c1ncn([C@@H]2O[C@H](CO)[C@@H](O)[C@H]2O)c1N [AICAR (Acadesine)],67.6%
16,Nc1ncn([C@@H]2O[C@H](CO)[C@@H](O)[C@H]2O)c(=O)n1 [Azacitidine],5.54% (active)
17,NC(=O)c1ncn([C@@H]2O[C@H](CO)[C@@H](O)[C@H]2O)c1O [Mizoribine],89.7%
18,Nc1ccn([C@H]2CC[C@@H](CO)O2)c(=O)n1 [Zalcitabine],98.8%
19,CC#CC(=O)N1CCC[C@H]1c1nc(-c2ccc(C(=O)Nc3ccccn3)cc2)c2c(N)nccn12 [Acalabrutinib (ACP-196)],98.3%
20,CNC(=O)CN(CCN(CCN(CC(=O)[O-])CC(=O)NC)CC(=O)[O-])CC(=O)[O-].O.[Gd+3] [Gadodiamide Hydrate],108%

row,Compound,HSV-1 infection
1,COc1ccc(C[C@@H](C)NC[C@H](O)c2ccc(O)c(NC=O)c2)cc1 [Arformoterol Tartrate],112%
2,Cn1cnc2c(F)c(Nc3ccc(Br)cc3Cl)c(C(=O)NOCCO)cc21 [Selumetinib (AZD6244)],52.5%
3,CNCc1cc(-c2ccccc2F)n(S(=O)(=O)c2cccnc2)c1 [Vonoprazan Fumarate (TAK-438)],95.8%
4,CCCNS(=O)(=O)Nc1ncnc(OCCOc2ncc(Br)cn2)c1-c1ccc(Br)cc1 [Macitentan],93.1%
5,C[C@@H](O)[C@H]1C(=O)N2C(C(=O)OCOC(=O)C(C)(C)C)=C(SC3CN(C4=NCCS4)C3)[C@H](C)[C@H]12 [Tebipenem Pivoxil],92.2%
6,"CC1CCC(C(C)C)C(O)C1 (single isomer, unassigned; (-)) [(-)-Menthol]",99.1%
7,CC(C)[C@H](N)C(=O)OCCOCn1cnc2c(=O)nc(N)[nH]c21 [Valaciclovir HCl],4.82% (active)
8,CC(C)[C@H](N)C(=O)OCC(CO)OCn1cnc2c(=O)[nH]c(N)nc21 (some centres undefined) [Valganciclovir HCl],2.02% (active)
9,Nc1nc2c(ncn2COC(CO)CO)c(=O)[nH]1 [Ganciclovir],2.93% (active)
10,Nc1ccn(C[C@@H](CO)OCP(=O)(O)O)c(=O)n1 [Cidofovir],45.8%
11,Nc1nc2c(ncn2COCCO)c(=O)[nH]1 [Aciclovir],3.03% (active)
12,C[C@H](Cn1cnc2c(N)ncnc21)OCP(=O)(O)O [Tenofovir],119%
13,O=c1[nH]cnc2c1ncn2[C@H]1CC[C@@H](CO)O1 [Didanosine],112%
14,C=C1[C@H](CO)[C@@H](O)C[C@@H]1n1cnc2c(=O)[nH]c(N)nc21 [Entecavir Hydrate],12.1% (active)
15,O=c1[nH]cnc2c1ncn2[C@@H]1O[C@H](CO)[C@@H](O)[C@H]1O [Inosine],82.6%
16,C=C1[C@H](CO)[C@@H](O)C[C@@H]1n1cnc2c(=O)[nH]c(N)nc21 [Entecavir],7.02% (active)
17,N/N=c1\[nH][nH]/c(=N\N)c2ccccc12 [Dihydralazine sulphate],123%
18,C1CNCCNCCNCCN1 [Cyclen],105%
19,C=C1CCN([C@H](C)[C@](O)(Cn2cncn2)c2ccc(F)cc2F)CC1 [Efinaconazole],93.8%
